Laboratory results published in PubChem BioAssay (Tox21).
Results filed as inconclusive are left out. Calls of active or inactive are those of the source. The call rests on the fitted dose curve; in most records, active means well fitted curve in the direction sought with a large enough effect in the repeat runs; inconclusive means weak or mixed curves; inactive means no such curve, though single readings can be large; an effect the other way counts as inactive or inconclusive.

Experiments:
[1] = qHTS RealTime-Glo MT Cell Viability Assay in HEK293 cells - 0 hour (AID 1224880); settings: RealTime-Glo luminescence; series mostly up to 76.8 µM; further: top concentration of the series differs between compounds; nearly all actives have a fitted effect of over 45% in size
Procedure, shortened: (§1)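 Tox21 screen in HEK293 using RealTime-Glo MT chemistry, with cells and reagent co-dispensed. Luminescence proportional to viable cell number was captured at intervals during 40 h compound exposure at 37 C.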

[2] = A CellTox Green Cytotoxicity Assay to monitor cytotoxicity in HEK293 cells - 32 hour (AID 1224881); settings: CellTox Green fluorescence; series mostly up to 76.8 µM; further: nearly all actives have a fitted effect of over 40% in size
Procedure, shortened: (§2)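 Seeding of HEK293 cells together with cytotoxicity dye preceded a 5 h incubation at 37 C/5% CO2. Test compounds in DMSO were then added and fluorescence monitored across 40 h.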

[3] = A CellTox Green Cytotoxicity Assay to monitor cytotoxicity in HepG2 cells - 0 hour (AID 1224882); settings: CellTox Green fluorescence; series mostly up to 76.8 µM; further: nearly all actives have a fitted effect of over 35% in size
Procedure, shortened: (§3)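 Nonlytic assay: viable cells exclude the dye, so fluorescence scales with cell death. HepG2 at 600 cells/well, compounds added after 5 h, signal read across 40 h.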

[4] = A CellTox Green Cytotoxicity Assay to monitor cytotoxicity in HepG2 cells - 32 hour (AID 1224883); settings: CellTox Green fluorescence; series mostly up to 76.8 µM; further: nearly all actives have a fitted effect of over 50% in size
Procedure, shortened: as §3

[5] = A CellTox Green Cytotoxicity Assay to monitor cytotoxicity in HEK293 cells - 8 hour (AID 1224884); settings: CellTox Green fluorescence; series mostly up to 76.8 µM; further: nearly all actives have a fitted effect of over 35% in size
Procedure, shortened: as §2

[6] = qHTS RealTime-Glo MT Cell Viability Assay in HepG2 cells - 16 hour (AID 1224885); settings: RealTime-Glo luminescence; series mostly up to 76.8 µM; further: nearly all actives have a fitted effect of over 50% in size; further: potency means the concentration at half of the fitted maximal effect
Procedure, shortened: (§4)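 Cells + NanoLuc/prosubstrate dispensed (600 cells/well) → 5 h at 37 C/5% CO2 → compounds in DMSO transferred → 40 h incubation at 37 C, luminescence read at 0, 8, 16, 24, 32, 40 h.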

[7] = qHTS RealTime-Glo MT Cell Viability Assay in HEK293 cells - 24 hour (AID 1224886); settings: RealTime-Glo luminescence; series mostly up to 76.8 µM; further: nearly all actives have a fitted effect of over 50% in size; further: potency means the concentration at half of the fitted maximal effect; on activity change, negative = cytotoxicity: top concentration of the series differs between compounds
Procedure, shortened: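 Tox21 10K qHTS, HEK293, 600 cells/well, RealTime-Glo reagent co-dispensed with cells; 5 h preincubation, compound by pintool, 37 C, luminescence at 0–40 h.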

[8] = qHTS RealTime-Glo MT Cell Viability Assay in HEK293 cells - 8 hour (AID 1224887); settings: RealTime-Glo luminescence; series mostly up to 76.8 µM; further: nearly all actives have a fitted effect of over 50% in size; further: potency means the concentration at half of the fitted maximal effect; on activity change, negative = cytotoxicity: top concentration of the series differs between compounds
Procedure, shortened: as §1

[9] = A CellTox Green Cytotoxicity Assay to monitor cytotoxicity in HEK293 cells - 16 hour (AID 1224888); settings: CellTox Green fluorescence; series mostly up to 76.8 µM; further: nearly all actives have a fitted effect of over 35% in size
Procedure, shortened: as §2

[10] = qHTS RealTime-Glo MT Cell Viability Assay in HepG2 cells - 0 hour (AID 1224889); settings: RealTime-Glo luminescence; series mostly up to 76.8 µM; further: nearly all actives have a fitted effect of over 50% in size
Procedure, shortened: as §4
On the % scale 0 is the no-effect control and ±100 the full control effect.

CO/N=C1\CN(c2nc3c(cc2F)c(=O)c(C(=O)O)cn3C2CC2)CC1CN (stereo unspecified)
inactive: Potency [1] | Potency [2] | Potency [3] | Potency [4] | Potency [5] | Potency [6] | Potency [7] | Potency [8] | Potency [9]

N#C[C@@H]1C[C@@H]2C[C@@H]2N1C(=O)[C@@H](N)C12CC3CC(CC(O)(C3)C1)C2
inactive: Potency [1] | Potency [2] | Potency [3] | Potency [4] | Potency [5] | Potency [6] | Potency [7] | Potency [8] | Potency [9] | Potency [10]

CN1C(=O)CC(C)(c2ccccc2)C1=O (stereo unspecified)
inactive: Potency [1] | Potency [2] | Potency [3] | Potency [4] | Potency [5] | Potency [6] | Potency [7] | Potency [8] | Potency [9]

O=C1OCCN1/N=C/c1ccc([N+](=O)[O-])o1
inactive: Potency [1] | Potency [2] | Potency [3] | Potency [4] | Potency [5] | Potency [6] | Potency [7] | Potency [8] | Potency [9] | Potency [10]

Nc1nc(Cl)nc2c1ncn2[C@@H]1O[C@H](CO)[C@@H](O)[C@@H]1F
active: Potency [7] 4.77 µM
inactive: Potency [1] | Potency [2] | Potency [3] | Potency [4] | Potency [5] | Potency [6] | Potency [8] | Potency [9] | Potency [10]

C=CC(=C)CCCC(C)(C)OC(C)=O
inactive: Potency [1] | Potency [2] | Potency [3] | Potency [4] | Potency [5] | Potency [6] | Potency [7] | Potency [8] | Potency [9]

CCCCC(CC)CNCC(CC)CCCC (stereo unspecified)
inactive: Potency [1] | Potency [2] | Potency [3] | Potency [4] | Potency [5] | Potency [6] | Potency [7] | Potency [8] | Potency [9] | Potency [10]

Oc1cc(O)c(Cl)cc1Cl
inactive: Potency [1] | Potency [2] | Potency [3] | Potency [4] | Potency [5] | Potency [6] | Potency [7] | Potency [8] | Potency [9] | Potency [10]

C=CC(C)=CCC=C(C)C
inactive: Potency [1] | Potency [2] | Potency [3] | Potency [4] | Potency [5] | Potency [6] | Potency [7] | Potency [8] | Potency [9] | Potency [10]

O=C(CCCCCCCCC#CI)Oc1ccccc1
inactive: Potency [1] | Potency [2] | Potency [3] | Potency [4] | Potency [5] | Potency [7] | Potency [8] | Potency [9] | Potency [10]
active: Potency [6] 15.1 µM

COC(=O)c1cc(S(N)(=O)=O)ccc1OC
inactive: Potency [1] | Potency [2] | Potency [3] | Potency [4] | Potency [5] | Potency [6] | Potency [7] | Potency [8] | Potency [9] | Potency [10]

CCCC(=O)O[C@]1(C(=O)COC(=O)CC)CC[C@H]2[C@@H]3CCC4=CC(=O)CC[C@]4(C)[C@H]3[C@@H](O)C[C@@]21C
inactive: activity change, negative = cytotoxicity [1] 0.536% [at 15.8 µM] | cytotoxicity increase [2] -18.3% [at 15.8 µM] | cytotoxicity [3] -8.79% [at 15.8 µM] | cytotoxicity increase [4] -8.25% [at 15.8 µM] | cytotoxicity increase [5] -4.08% [at 15.8 µM] | activity change, negative = cytotoxic [6] 1.6% [at 15.8 µM] | activity change, negative = cytotoxicity [7] 2.56% [at 15.8 µM] | activity change, negative = cytotoxicity [8] 0.511% [at 15.8 µM] | activity change [9] -13.4% [at 15.8 µM, stronger effect = higher value] | activity change, negative = cytotoxicity [10] -13.7% [at 15.8 µM]

Cc1ccccc1N1C(=O)c2cc(S(N)(=O)=O)c(Cl)cc2NC1C (stereo unspecified)
inactive: Potency [1] | Potency [2] | Potency [3] | Potency [4] | Potency [5] | Potency [6] | Potency [7] | Potency [8] | Potency [9]

COc1cc2[nH]c(=O)[nH]c(=O)c2cc1OC
inactive: Potency [1] | Potency [2] | Potency [3] | Potency [4] | Potency [5] | Potency [6] | Potency [7] | Potency [8] | Potency [9] | Potency [10]

Nc1ccc(Cl)cc1[N+](=O)[O-]
inactive: Potency [1] | Potency [2] | Potency [3] | Potency [4] | Potency [5] | Potency [6] | Potency [7] | Potency [8] | Potency [9] | Potency [10]

CCCCCCCCCCCCCCCCBr
inactive: activity change, negative = cytotoxicity [1] 6.45% [at 15.8 µM] | cytotoxicity increase [2] 0.813% [at 15.8 µM] | cytotoxicity [3] -3.37% [at 15.8 µM] | cytotoxicity increase [4] -8.22% [at 15.8 µM] | cytotoxicity increase [5] -1.67% [at 15.8 µM] | activity change, negative = cytotoxic [6] 2.39% [at 15.8 µM] | activity change, negative = cytotoxicity [7] 6% [at 15.8 µM] | activity change, negative = cytotoxicity [8] 3.99% [at 15.8 µM] | activity change [9] 2.24% [at 15.8 µM, stronger effect = higher value] | activity change, negative = cytotoxicity [10] 6.9% [at 15.8 µM]

O=C(CS)OCCOC(=O)CS
inactive: Potency [1] | Potency [2] | Potency [3] | Potency [4] | Potency [5] | Potency [6] | Potency [7] | Potency [8] | Potency [9] | Potency [10]

Nc1ccc(C(=O)OCCCOC(=O)c2ccc(N)cc2)cc1
active: Potency [7] 43.6 µM | Potency [8] 43.6 µM
inactive: Potency [1] | Potency [2] | Potency [3] | Potency [4] | Potency [5] | Potency [6] | Potency [9] | Potency [10]

CNC(=O)N(c1ccccc1)c1ccccc1
inactive: Potency [1] | Potency [2] | Potency [3] | Potency [4] | Potency [5] | Potency [6] | Potency [7] | Potency [8] | Potency [9] | Potency [10]
